These results are taken from PubChem BioAssay.

Structures are written as SMILES.

This assay concerns Lefty1. Description: Lefty1 protein binding to printed compounds – biochemical, small-molecule microarray, 635/667 nm fluorescence, primary screen (AID 1139). As to conditions: fluorescence 635/667, higher = more signal.
Turning to `COC(=O)c1c2oc(c1C(=O)OC)C(=O)N(Cc1ccccc1)Cc1cn(nn1)C[C@H](Cc1ccccc1)NC(=O)N[C@H](CO)CC2`, the composite z-score is 0.717. The figure for `O=C1O[C@H](c2ccccc2)[C@H](c2ccccc2)N2[C@H]1[C@@H](C(=O)Nc1nc3ccccc3s1)[C@]1(C(=O)Nc3ccc(C#CC4(O)CCCCCC4)cc31)[C@H]2c1ccccc1OCCO` is 1.16; for `O=C1O[C@@H](c2ccccc2)[C@@H](c2ccccc2)N2[C@@H](c3ccccc3OCCO)[C@]3(C(=O)Nc4ccc(C#CCCO)cc43)[C@@H](C(=O)N3CCCCCCC3)[C@H]12` it is 1.87. `CC(C)N1CC=CC23O[C@@H]4C=CCOC(=O)[C@@H]4[C@H]2C(=O)N(CCCO)[C@@H]3C1=O` (stereo not given in full) gave a composite z-score of -0.133.

`COc1ccc([Si](C)(C)[C@@H]2[C@@H](CC(=O)N(CCO)Cc3ccccc3)O[C@]3(C(=O)N(Cc4cccc(N5CCOC5=O)c4)c4ccccc43)[C@H]2C)cc1` had a composite z-score of 0.899. As to `COC(=O)[C@@]1(Cc2ccc(F)cc2)[C@H]2c3cc(C(=O)N4CCCC4)n(CCN4CNCC4=O)c3C[C@H]2CN1C(=O)c1ccccc1`, the composite z-score was -0.0252. The figure for `C=C[C@@H](COC(C)=O)N(C(=O)OC(C)(C)C)S(=O)(=O)c1ccc(Br)cc1` is 1.65; for `CN(C)C(=O)[C@]1(CCS(=O)(=O)c2ccccc2)N=C(c2ccc(OCCCO)cc2)O[C@@H]1c1ccccc1N=[N+]=[N-]` it is 0.762. In turn, `O=C1NC(=O)C2C1C=CC(C(O)c1ccco1)N2Nc1ccccn1` (stereo not given) showed a composite z-score of -0.042. In the case of `C=CC[C@]1(C(=O)NCCN2CCOCC2)N=C(c2ccc(OCCCO)cc2)O[C@H]1c1ccccc1CN=[N+]=[N-]` it was 0.0118; in that of `CCOC(=O)C[C@H]1[C@H](OC(=O)c2ccccc2-c2ccccc2)[C@@H](NC(=O)c2ccc(-c3ccccc3)cc2)c2cc(OCCCO)ccc2N1C(=O)c1ccc2ccccc2n1`, 0.871; in that of `CCCC[C@@H](O)C1=C(COc2ccccc2)C[C@H]2C(=O)N(C)C(=O)[C@H]2[C@H]1CO`, 0.0695. The figure for `COCCOC(=O)N1C(=O)[C@@]2(c3cc(C#Cc4ccc(OC)cc4)ccc31)[C@H](C(=O)Nc1nc3ccccc3s1)[C@H]1C(=O)O[C@H](c3ccccc3)[C@H](c3ccccc3)N1[C@@H]2c1ccc(O)cc1` is 1.18; for `COC1OC[C@]2(C)[C@H]3C4=C(CN2C(=O)OC(C)(C)C)[C@H](C)C(CO)C(CO)C4CC[C@@H]13` (stereo not given in full) it is -0.664.

On to `COCCCNC(=O)[C@]1(CCS(=O)(=O)c2ccccc2)N=C(c2ccc(OCCCO)cc2)O[C@@H]1c1ccccc1N=[N+]=[N-]`, for which the composite z-score is -0.279.

Turning to `CCCNC(=O)[C@@]1(c2ccc([N+](=O)[O-])cc2)CC(=O)N(C2CCCCC2)[C@@H]1c1ccc(CO)cc1`, the composite z-score stood at 0.344. Take `[N-]=[N+]=NCc1ccccc1C[C@@]1(C(=O)N2CCOCC2)N=C(c2ccc(OCCCO)cc2)O[C@@H]1c1ccccc1`: the composite z-score is -0.379. As for `NC(N)=NCCCn1cc(CNC(=O)[C@@H](N)Cc2ccccc2)nn1`, the composite z-score came out at 1.05. The figure for `COC(=O)[C@@]1(Cc2ccc(OC)cc2)[C@H]2c3cc(C(=O)N(C)C)n(CCO)c3C[C@H]2CN1C(=O)c1ccccc1` is -1.19. In the case of `COCCCNC(=O)[C@@]1(Cc2ccccc2CN=[N+]=[N-])N=C(c2ccc(OCCCO)cc2)O[C@H]1c1ccccc1` it was 0.365; in that of `C=C[C@@H](OC)[C@H](OC(=O)Nc1ccc(SC)cc1)c1ccc(O)c(F)c1`, 0.885. In the case of `CCCCCCCCCCC(O)C1C=CC2C(=O)N(C)C(=O)C2N1Nc1ccc([N+](=O)[O-])cc1[N+](=O)[O-]` (stereo not given) it was -0.524. `O=C(NCc1ccccc1)[C@@H]1c2ccccc2C(=O)N(Cc2ccccc2C(F)(F)F)[C@H]1c1ccc(CO)cc1` displayed a composite z-score of -0.324.

As for `COCCOC(=O)N1C(=O)[C@@]2(c3cc(C#CCCO)ccc31)[C@H](C(=O)Nc1nc3ccccc3s1)[C@H]1C(=O)O[C@H](c3ccccc3)[C@H](c3ccccc3)N1[C@@H]2c1ccccc1OCCO`, the composite z-score was 0.573. The figure for `COCCOC(=O)N1C(=O)[C@@]2(c3cc(C#CCC(C(=O)OC)C(=O)OC)ccc31)[C@H](C(=O)N1CCc3cc(OC)c(OC)cc3C1)[C@H]1C(=O)O[C@H](c3ccccc3)[C@H](c3ccccc3)N1[C@@H]2c1ccc(OCCO)cc1` is 1.02; for `COc1ccc(CCNC(=O)[C@@]2(Sc3ccc(C)cc3)CC(=O)N(C3Cc4ccccc4C3)[C@@H]2c2ccc(CO)cc2)cc1` it is 1.44. Consider `CC1=C([C@H](O)CCc2ccccc2)[C@H](CO)[C@@H]2C(=O)N(C)C(=O)[C@@H]2C1`, for which the composite z-score worked out at 0.475.

As for `COc1ccccc1CN1C(=O)c2ccccc2[C@@]2(Cc3ccccc3N(CC(F)(F)F)C2=O)[C@@H]1c1ccc(CO)cc1`, the composite z-score is 0.292. Take `CC(C)(C)OC(=O)CC[C@]1(C(=O)NCc2ccccc2)N=C(c2ccc(OCCCO)cc2)O[C@H]1c1ccccc1CN=[N+]=[N-]`: the composite z-score turned out to be 1.33. Compound `O=C(NCC(F)(F)F)[C@@H]1c2ccccc2C(=O)N(Cc2ccc(OC(F)(F)F)cc2)[C@H]1c1ccc(CO)cc1` displayed a composite z-score of 0.713. In the case of `COc1ccc([Si](C)(C)[C@H]2[C@H](CCn3cc([C@H](O)c4ccccc4)nn3)O[C@@]3(C(=O)N(Cc4ccc(N5C(=O)c6cccc7cccc5c67)cc4)c4ccccc43)[C@@H]2C)cc1` it was -0.0986; in that of `CCCCCCc1nc(C2CC2)cc2c1[Si](C(C)C)(C(C)C)O[C@H]2c1ccccc1`, 1.05; in that of `COc1cc2c(cc1OC)CN(C(=O)[C@@H]1[C@H]3C(=O)O[C@H](c4ccccc4)[C@H](c4ccccc4)N3[C@H](c3ccc(OCCO)cc3)[C@@]13C(=O)Nc1ccccc13)CC2`, 1.19. As for `CCOC(=O)C[C@H]1[C@H](OC(=O)c2ccc(C(=O)c3ccccc3)cc2)[C@@H](NC(=O)Cc2ccc(OC)cc2)c2cc(OCCCO)ccc2N1C(=O)c1ccccc1`, the composite z-score is 0.162. In the case of `Cc1cc(C)c(C(O)C2C=CC3C(=O)NC(=O)C3N2Nc2ccc(Cl)cc2Cl)c(C)c1` (stereo not given) it was -0.0986.
